High-throughput results as filed in PubChem.
Sampled rows, rich in hits. Any-hit rate of the full collection: about 3.5%.
MITF primary – MITF inhibitors, primary screen, biochemical, AlphaScreen, human. Microphthalmia-associated transcription factor (Homo sapiens), O75030. AlphaScreen MITF homodimerization, bead proximity signal. inhibition, % at 2.6 µM. 0.91% of 650,000 active. AID 1259374, 2018; in the data active = inhibition above about 50%;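 also: 0% = vehicle wells with protein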
Target sequence (O75030 whole entry, looked up): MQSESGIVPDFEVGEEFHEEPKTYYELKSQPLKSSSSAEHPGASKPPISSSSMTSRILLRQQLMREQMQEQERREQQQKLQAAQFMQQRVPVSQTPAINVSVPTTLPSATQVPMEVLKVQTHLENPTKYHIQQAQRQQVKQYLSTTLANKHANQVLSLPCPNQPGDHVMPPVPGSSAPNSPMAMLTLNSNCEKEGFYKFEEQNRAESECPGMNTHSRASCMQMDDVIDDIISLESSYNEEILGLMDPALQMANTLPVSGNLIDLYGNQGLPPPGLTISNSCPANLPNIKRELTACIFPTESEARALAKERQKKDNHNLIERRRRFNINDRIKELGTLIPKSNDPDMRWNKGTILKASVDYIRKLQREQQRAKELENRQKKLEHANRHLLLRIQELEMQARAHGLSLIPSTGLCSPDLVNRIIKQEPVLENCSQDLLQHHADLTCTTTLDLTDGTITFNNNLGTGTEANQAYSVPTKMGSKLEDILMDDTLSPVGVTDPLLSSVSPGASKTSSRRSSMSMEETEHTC
GPR151 ag – activators of human GPR151, primary screen, cell-based, PathHunter beta-arrestin, luminescence; PathHunter beta-arrestin GPR151 cells; activation, % at 11.2 µM; 1% of 650,000 active; AID 1508602, 2020; in the data active = activation above about 4.9%;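 also: 0% = median of compound wells and 100% = cells with positive control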
FBW7 activator – FBW7 E3 ligase activators, primary screen, biochemical, AlphaScreen, human; F-box/WD repeat-containing protein 7 (Homo sapiens), Q969H0; AlphaScreen FBW7–phospho-cyclin E peptide binding, activator screen; normalized activity (activation), % at 26.1 µM; 0.13% of 650,000 active; in the data active = normalized activity above about 1.9%;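 also: purified mutant Fbw7 with reduced substrate affinity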
TEAD-YAP block – TEAD-YAP interaction inhibition, primary screen, TEAD-YAP interaction inhibitor project, luminescence, HEK-TIYL cells. TEAD-Gal4/YAP UAS-luciferase luminescence. inhibition, % at 9.12 µM. 1.4% of 640,000 active. AID 1259422, 2018; in the data active = inhibition above about 32%;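 also: 0% = median of test compound wells and 100% = reference inhibitor wells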
MITF confirm – MITF inhibitors, retest of hits, confirmation, biochemical, AlphaScreen, triplicate. AlphaScreen MITF homodimerization, biotin/His-MITF beads. inhibition, % at 2.6 µM. 16% of 4,700 active. shares compounds with MITF primary;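 active = inhibition above a cutoff derived from the DMSO control wells, cut at about 28% in these data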;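 also: 0% = MITF dimer wells with DMSO only; inhibitors lower the bead chemiluminescence by keeping MITF from dimerizing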
AlphaScreen DR – AlphaScreen optical interference compounds, dose response, counter-screen, biochemical, HTS; 6% of 480 active; AlphaScreen optical interference counterscreen, cell-free; IC50, µM; shares compounds with MITF primary; call rule not given here
AS interf ctr – AlphaScreen optical interference compounds, counter-screen for MITF inhibitor project, biochemical, triplicate. shares compounds with MITF primary. LysRS AlphaScreen counterscreen, signal interference. inhibition, % at 2.6 µM. 7.6% of 4,700 active;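 active = inhibition above a cutoff derived from the DMSO control wells, cut at about 30% in these data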
* = called active by the depositor; · = no result given.

SMILES | MITF primary | GPR151 ag | FBW7 activator | TEAD-YAP block | MITF confirm | AS interf ctr | others
O=S(=O)(NCc1ccc(F)cc1)c1ccc(Br)cc1 | 12 | 0 | 0 | 5 | · | ·
CC1CCN(C(=O)CSc2nnc(Cc3cc(=O)[nH]c(=O)[nH]3)n2-c2ccccc2)CC1 | 4 | -1 | 0 | -1 | · | ·
CC(=O)NCCN1C(=O)C(=O)/C(=C(\O)c2ccc(Cl)cc2)C1c1ccccc1 (stereo not given) | 1 | -1 | 0 | 7 | · | ·
CCN1CCN(CCCOc2ccc(CCC(C)=O)cc2)CC1 | 56* | 2 | 0 | -1 | 13 | 16
COc1cccc(-c2ncc3ccccn23)c1 | 68* | -1 | -1 | -58 | 14 | 32*
C=CCc1ccc(OCCN(C)C)c(OC)c1 | 82* | 1 | -1 | -1 | 2 | 15
COc1cccc(OC)c1C(=O)N1CCN(Cc2cccc(Br)c2)CC1 | 64* | -1 | 0 | 0 | -3 | -7
COc1cccc(CNC(=O)c2nc3ccc(-c4ncnc5[nH]ccc45)cc3c(=O)[nH]2)c1 | -3 | 1 | 0 | -9 | · | ·
COc1cc(NC2c3ncccc3C(=O)N2Cc2ccc(F)cc2)cc(OC)c1OC (stereo not given) | -5 | -1 | 0 | -5 | · | ·
O=C(CN1CCN(Cc2ccccc2)CC1)N1CCCc2ccccc21 | 72* | -2 | 0 | 19 | -3 | 2
NS(=O)(=O)c1ccc(CNc2ccc3ncc(-c4cccc(/C=C/C(=O)O)c4)n3n2)cc1 | -4 | -1 | -1 | -4 | · | ·
Cn1c(SCCc2ccccc2)nc2c(c1=O)C(C)(C)Cc1ccccc1-2 | 6 | 1 | 0 | 15 | · | ·
Cc1cc(Cl)ccc1OCCN1CCNCC1 | 73* | 0 | 0 | 9 | -4 | 0
CC(=O)NC(=S)NNC(=O)c1ccccc1I | 3 | -1 | -1 | -1 | · | ·
CCOC(=O)N1CCN(C(=O)C2CCN(Cc3ccc(OC)c(OC)c3)CC2)CC1 | 52* | 2 | 0 | 2 | 8 | 22
CC(C)/C=C/CN1CCc2nnc(CNC(=O)C3CCC(=O)N3)n2CC1 (stereo not given) | 7 | -1 | 0 | 4 | · | ·
Cc1ncsc1CCOC(=O)CC12CC3CC(CC(C3)C1)C2 | 21 | -1 | 1 | 14 | · | ·
CC(C)CN(C(=O)Cc1cccs1)c1nnc(-c2cccnc2)s1 | 20 | 0 | 0 | -21 | · | ·
Cc1ncn(-c2ccc(Nc3ncc4cccc(-c5cncnc5)c4n3)cc2)n1 | 6 | -2 | 0 | -23 | · | ·
CCn1nc(C(=O)Nc2nc3ccccc3s2)cc1C | 69* | -9 | 0 | 88* | -4 | -5
COc1ccc(C(=O)c2ccc(OC)c(OC)c2)cc1OC | 1 | -1 | 0 | 5 | · | ·
O=C(O)c1cc(S(=O)(=O)Nc2ccc3cn[nH]c3c2)ccc1O | 76* | -1 | 0 | 19 | 52* | 21 | AlphaScreen DR=>7
Cc1ccc(S(=O)(=O)Nc2ccccc2C(=O)Nc2nc3ccc(Cl)cc3s2)cc1 | -11 | 1 | 0 | 2 | · | ·
COc1ccc(/C=N/Nc2ccc(S(=O)(=O)O)cc2)cc1 | -2 | -1 | -1 | 3 | · | ·
O=C(O)c1ccc(S(=O)(=O)c2ccc3c(c2)C(=O)N(c2ccc4c(c2)OCO4)C3=O)cc1 | 11 | 1 | 0 | 4 | · | ·
SMILES | MITF primary | GPR151 ag | FBW7 activator | TEAD-YAP block | MITF confirm | AS interf ctr | others
COc1ccc2oc(=O)c(-c3nnc(-c4ccc(Cl)cc4)o3)cc2c1 | 84* | -1 | 0 | 4 | 3 | 7
Cc1ccnc(Nc2nc(-c3cccs3)cs2)c1 | 26 | -1 | 0 | -30 | · | ·
CCc1cc(CC)c2c(=O)c3ccccc3sc2c1 | 8 | -1 | 0 | 3 | · | ·
N#CC1=C(N)Oc2n[nH]c(-c3ccc4c(c3)OCO4)c2C1c1ccc(F)c(Br)c1 (stereo not given) | -5 | -1 | 0 | -9 | · | ·
c1cc2c(cc1CN1CCN(Cc3ccc4c(c3)OCO4)CC1)OCO2 | 70* | 2 | 0 | 2 | -1 | 3
COc1cc2c(cc1CN1CCN(C(=O)c3cc(OC)c(OC)c(OC)c3)CC1)OCO2 | 53* | 0 | 0 | 5 | 12 | 9
COc1ccc(OCC(O)CN2CCN(CCc3ccccn3)CC2)c(C(C)(C)C)c1 (stereo not given) | 81* | 1 | 0 | -2 | -13 | -4
O=C(c1ccc(-c2ccccc2)cc1)N1CCN(Cc2cccc(F)c2)CC1 | 64* | -1 | 0 | -9 | -4 | 3
O=C(/C=C/c1ccco1)C1=C(O)C(=O)N(CCCN2CCOCC2)C1c1ccco1 (stereo not given) | 79* | 1 | 0 | 4 | 60* | -7 | AlphaScreen DR=>6.5
CCOC(=O)CNC(=O)c1ccc(Cl)c([N+](=O)[O-])c1 | 3 | -1 | 0 | -5 | · | ·
Cc1ccc(NS(=O)(=O)c2cccc(C(=O)NNC(=O)NC3CCCCC3)c2)c(C)c1 | 71* | 2 | 0 | -1 | 4 | 13
C[C@@H](O)[C@@H]1NC(=O)[C@H]2CN(C(=O)NC3CCCCC3)CCN2C1=O | 80* | -1 | 0 | 1 | 73* | -5 | AlphaScreen DR=>6.5
O=C(O)COc1ccc(-n2cccc2)cc1 | 74* | -1 | 0 | -1 | 50* | -4 | AlphaScreen DR=>6.5
CN(CC1COc2ccccc2O1)c1ccc(S(=O)(=O)N2CCCCC2)cn1 (stereo not given) | 0 | -1 | 0 | 6 | · | ·
O=C(NNC(=S)Nc1ccccc1)C(=O)NNC(=S)Nc1ccccc1 | 79* | 0 | -1 | -4 | 58* | -22
NS(=O)(=O)c1ccc(N=Cc2cc3c(cc2[N+](=O)[O-])OCO3)cc1 | 64* | 1 | 0 | -2 | 56* | 9 | AlphaScreen DR=>6.5
Cc1ccc(C(C)C)cc1OCCn1cncn1 | 66* | 1 | 0 | -8 | 10 | 17
CC[C@H](C)[C@@H]1NC(=O)[C@H]2CN(C(=O)Nc3cccc(F)c3)CCN2C1=O | 58* | 0 | 0 | 6 | 75* | 4 | AlphaScreen DR=>6.5
CN(C)c1cccc(C(=O)OCc2ccc([N+](=O)[O-])cc2Cl)c1 | 4 | 0 | 0 | -2 | · | ·
Cc1ccc(CN2CCN(C(=O)c3cccnc3)CC2)cc1 | 54* | -1 | 0 | 9 | -3 | -6
CCc1nc(NCCCCCO)c2nnn(Cc3ccccc3F)c2n1 | 59* | 1 | 0 | 12 | 6 | 15
COc1cc(Nc2cc(N3CCCC3)c3noc4c3c2C(=O)c2ccccc2-4)cc(OC)c1OC | 2 | 1 | 0 | 0 | · | ·
Cn1nccc1Nc1nc(C(=O)NCc2ccccc2)cs1 | 5 | -1 | 0 | -3 | · | ·
CC(C)n1c(Nc2ccccn2)nc2c(NCCOc3ccccc3)ncnc21 | -1 | 2 | 0 | -29 | · | ·
CSc1ccc(CN2CCN(CCO)CC2)cc1 | 80* | -1 | 0 | -10 | -2 | 0
